For 14 compounds, outcome results are on record in PubChem BioAssay.

Potency and affinity values are given separately. Activity calls are given as the source filed them. Entries that show only a call come without a potency. The limit is not given here; nearly all actives have IC50 up to about 0.91 µM.

The target of the experiment is Calcium-dependent protein kinase 4 (Plasmodium falciparum (isolate 3D7)) (UniProt Q8IBS5). Kind of experiment: PfCDPK4 kinase inhibitors, biochemical, TCAMS library (AID 1159588). The note with it: recombinant PfCDPK4, Kinase-Glo ATP depletion luminescence. Background: In Kinase-Glo more light means more ATP remaining.
Sequence of Calcium-dependent protein kinase 4 (Plasmodium falciparum (isolate 3D7)) (Q8IBS5 whole entry, looked up): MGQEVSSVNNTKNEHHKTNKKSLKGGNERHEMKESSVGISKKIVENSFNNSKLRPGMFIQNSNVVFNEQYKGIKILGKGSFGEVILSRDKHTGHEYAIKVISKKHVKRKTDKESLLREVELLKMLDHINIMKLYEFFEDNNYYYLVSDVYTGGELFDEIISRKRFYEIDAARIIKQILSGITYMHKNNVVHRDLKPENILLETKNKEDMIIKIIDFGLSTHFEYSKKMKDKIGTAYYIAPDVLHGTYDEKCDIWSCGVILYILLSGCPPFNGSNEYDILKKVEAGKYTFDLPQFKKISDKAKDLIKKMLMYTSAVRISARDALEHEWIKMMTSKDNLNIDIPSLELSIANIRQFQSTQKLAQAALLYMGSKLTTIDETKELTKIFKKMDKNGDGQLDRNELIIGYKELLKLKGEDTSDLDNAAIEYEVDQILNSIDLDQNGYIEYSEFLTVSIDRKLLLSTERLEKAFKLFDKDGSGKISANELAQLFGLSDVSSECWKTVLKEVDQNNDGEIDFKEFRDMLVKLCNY
Consider `COc1cccc(CNC[C@@H](O)[C@H](Cc2ccccc2)NC(=O)c2cc(C(C)C)cc(N3CCCC3=O)c2)c1`, for which the outcome was inactive.

Consider `COc1ccc2ncc(C#N)c(CCN3CCC(NCc4ccc5c(c4)OCCO5)CC3)c2c1`, for which the result was inactive.

With `CCC(CC)(Cc1ccccc1)NC(=O)[C@H](CC(C)C)Nc1ccc(C#N)c2ccccc12`, the outcome was inactive.

As for `O=S(=O)(Nc1cccc(CCN2CCCCC2CCN2CCCC2)c1)c1ccc(-c2ccccc2)cc1` (centres undefined), the result was inactive.

For `COc1cccc2sc(N3CCN(C(=O)c4ccc([N+](=O)[O-])o4)CC3)nc12`, the result was inactive.

Consider `Cc1onc(-c2c(F)cccc2Cl)c1C(=O)Nc1ccccc1I`, for which the outcome was inactive.

As to `Cc1ccccc1C1CCN(C2CCC(NC(=O)c3ccc(-c4cccs4)s3)CC2)CC1` (centres undefined), the result was inactive.

Take `COc1ccccc1CCNc1nc(C)cc(NCCC(=O)Nc2ccccc2)n1`: the outcome was inactive.

Consider `O=C(Cn1c(CCc2cccc(F)c2F)cc(=O)c2ccccc21)N(CCN1CCCC1)Cc1ccc(-c2ccc(C(F)(F)F)cc2)cc1`, for which the result was inactive.

With `O=C(CCN1C(=O)c2ccccc2C1=O)N1CCN(CC=Cc2ccccc2)CC1`, the outcome was inactive.

For `Cc1cccc(CN2CCCC3(CCN(Cc4ccccc4O)C3)C2)c1` (centres undefined), the outcome was inactive.

For `Nc1nc2c(c(=O)[nH]1)CN(S(=O)(=O)c1ccc(C(=O)N[C@@H](CCC(=O)O)C(=O)O)cc1)CC2`, the result was inactive.

In the case of `O=C(Nc1cccc(-c2nc3ccccc3[nH]2)c1)c1ccc(-c2cccc([N+](=O)[O-])c2)o1`, the result was inactive.

Turning to `O=C(/C=C/c1ccc(Cl)c(Cl)c1)NCCCCCCN1CCN(C(=O)Nc2cccc(Cl)c2)CC1`, the result was inactive.
